Laboratory results taken from the supplement of paper PMC10811239.

Test system: LEGO organoid PT (PTEN-/-; TP53-/-)
Assay: bioluminescence (viable cell) signal fold change after vs before treatment, normalised to DMSO (ratio); higher = more tumour cell growth / less inhibition
Conditions: 10 µM; treatment time 6 days
Procedure: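 Luc2-labelled iPSC-derived glioblastoma-like organoids (LEGOs, genotypes PT = PTEN-/-;TP53-/-, PTCC = plus CDKN2A/B-/-, PTN = plus NF1-/-) were treated with 10 uM drug for 6 days (applied every other day) at 37 C. Bioluminescence imaging was done before treatment and 2 days after the last dose. BLI signals were normalised to the DMSO control on the same day and then to the pre-treatment signal (N=3).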

SMILES	bioluminescence
COC(=O)N[C@H](C(=O)N[C@@H](Cc1ccccc1)[C@@H](O)CN(Cc1ccc(-c2ccccn2)cc1)NC(=O)[C@@H](NC(=O)OC)C(C)(C)C)C(C)(C)C.O=S(=O)(O)O [Atazanavir sulfate]	1.05
Cc1nc2c([nH]1)CCN(C(=O)c1ccc(NC(=O)c3ccccc3-c3ccccc3)cc1)c1ccccc1-2.Cl [Conivaptan hydrochloride]	0.674
OCCN1CCN(CCCN2c3ccccc3Sc3ccc(Cl)cc32)CC1 [Perphenazine]	0.743
CNS(=O)(=O)CCc1ccc2[nH]cc(C3CCN(C)CC3)c2c1.Cl [Naratriptan hydrochloride]	0.774
C/C=C(/C)C(=O)O[C@H]1C(C)=C[C@]23C(=O)[C@@H](C=C(CO)[C@@H](O)[C@]12O)[C@H]1[C@@H](C[C@H]3C)C1(C)C [Ingenol Mebutate]	0.841
CNCCCN1c2ccccc2CCc2ccccc21.Cl [Desipramine hydrochloride]	0.858
CCCCCOC(=O)Nc1nc(=O)n([C@@H]2O[C@H](C)[C@@H](O)[C@H]2O)cc1F [Capecitabine]	2.21
Cl.Nc1c2c(nc3ccccc13)CCCC2.O [Tacrine hydrochloride hydrate]	0.719
CCOc1nc2cccc(C(=O)OC(C)OC(=O)OC3CCCCC3)c2n1Cc1ccc(-c2ccccc2-c2nn[nH]n2)cc1 (stereo not given) [Candesartan Cilexetil]	1.14
COc1c(N2CCNC(C)C2)c(F)cc2c(=O)c(C(=O)O)cn(C3CC3)c12 (stereo not given) [Gatifloxacin]	1.66
C=CC(=O)N1CCC[C@@H](n2nc(-c3ccc(Oc4ccccc4)cc3)c3c(N)ncnc32)C1 [Ibrutinib]	0.73
O=C(NC1CCN(CCCCC2(C(=O)NCC(F)(F)F)c3ccccc3-c3ccccc32)CC1)c1ccccc1-c1ccc(C(F)(F)F)cc1 [Lomitapide]	0.0143
CCOc1nc2cccc(C(=O)O)c2n1Cc1ccc(-c2ccccc2-c2nn[nH]n2)cc1 [Candesartan]	0.993
Nc1nc2ccc(OC(F)(F)F)cc2s1 [Riluzole]	0.939
Nc1ncnc2c1ncn2[C@@H]1O[C@H](CO)[C@@H](O)[C@H]1O [Adenosine]	2.1
COc1cc(C(=O)NCc2ccc(OCCN(C)C)cc2)cc(OC)c1OC.Cl [Trimethobenzamide hydrochloride]	1.11
Cc1nc2n(c(=O)c1CCN1CCC(c3noc4cc(F)ccc34)CC1)CCCC2 [Risperidal]	1.57
C=CC(=O)Nc1cc(Nc2nccc(-c3cn(C)c4ccccc34)n2)c(OC)cc1N(C)CCN(C)C [Osimertinib]	0.644
CN1C(C(=O)Nc2ccccn2)=C(O)c2ccccc2S1(=O)=O [Piroxicam]	1.07
CN=C(NC#N)NCCSCc1nc[nH]c1C [Cimetidine]	1.14

SMILES	bioluminescence
CCCN[C@H]1CCc2nc(N)sc2C1.Cl.Cl.O [Pramipexole 2HCl Monohydrate]	1.35
CS(=O)(=O)c1ccc(C2=C(c3ccccc3)C(=O)OC2)cc1 [Rofecoxib]	1.25
Cc1ncc([N+](=O)[O-])n1CCO [Metronidazole]	0.839
CN(C)CCc1c[nH]c2ccc(C[C@H]3COC(=O)N3)cc12 [Zolmitriptan]	0.724
CS(=O)(=O)CCNCc1ccc(-c2ccc3ncnc(Nc4ccc(OCc5cccc(F)c5)c(Cl)c4)c3c2)o1 [Lapatinib]	1.62
NNC(=O)c1ccncc1 [Isoniazid]	0.807
CN1[C@@H]2CC[C@H]1C[C@@H](OC(c1ccccc1)c1ccccc1)C2.CS(=O)(=O)O [Benztropine mesylate]	1.14
CCN(CC)C(=O)[C@@]1(c2ccccc2)C[C@H]1CN.Cl [Milnacipran ((1S-cis) hydrochloride)]	0.856
Cc1ccccc1C(OCCN(C)C)c1ccccc1.O=C(O)CC(O)(CC(=O)O)C(=O)O (stereo not given) [Orphenadrine Citrate]	0.847
CN(C)C(=N)NC(=N)N.Cl [Metformin hydrochloride]	2.55
C/C(O)=C(\C#N)C(=O)Nc1ccc(C(F)(F)F)cc1 [Teriflunomide]	1.68
Cl.CN(C)CC\C=C1\c2ccccc2C=Cc2ccccc12 [Cyclobenzaprine hydrochloride]	0.825
FC(F)(F)C(Cl)Br (stereo not given) [Anestan]	1.01
O=c1[nH]c(=O)n(C2CCCO2)cc1F (stereo not given) [Tegafur]	1.04
CCN(CC)CCNC(=O)c1c(C)[nH]c(/C=C2\C(=O)Nc3ccc(F)cc32)c1C [Sunitinib]	0.391
CNS(=O)(=O)Cc1ccc2[nH]cc(CCN(C)C)c2c1.O=C(O)CCC(=O)O [Sumatriptan succinate]	1.23
CN(Cc1cnc2nc(N)nc(N)c2n1)c1ccc(C(=O)N[C@@H](CCC(=O)O)C(=O)O)cc1 [Methotrexate]	1.94
C[C@]12C=CC(=O)C=C1CC[C@@H]1[C@@H]2C(=O)C[C@@]2(C)[C@H]1CC[C@]2(O)C(=O)CO [Prednisone]	1.13
CCCOc1ccc(S(=O)(=O)NCCC2CCCN2C)cc1-c1nc2c(CCC)nn(C)c2c(=O)[nH]1 (stereo not given) [Udenafil]	1.36
N[C@@H]1CONC1=O [D-Cycloserine]	1.3
